Holding throughout (set-up): scale not given: direction of the effect not stated beside the values
The target of experiment [1] is Protein translocase subunit SecA (Escherichia coli (strain K12)) (UniProt P10408). In words: Assay to Identify E. coli SecA ATPase Inhibitors. The experiment is classed as functional. To be noted: 30 µM.
Experiment [2] deals with T1, Ubiquitin-activating enzyme e1, putative (Leishmania donovani (strain BPK282A1)) (UniProt E9BSI1).
T1 sequence (whole entry): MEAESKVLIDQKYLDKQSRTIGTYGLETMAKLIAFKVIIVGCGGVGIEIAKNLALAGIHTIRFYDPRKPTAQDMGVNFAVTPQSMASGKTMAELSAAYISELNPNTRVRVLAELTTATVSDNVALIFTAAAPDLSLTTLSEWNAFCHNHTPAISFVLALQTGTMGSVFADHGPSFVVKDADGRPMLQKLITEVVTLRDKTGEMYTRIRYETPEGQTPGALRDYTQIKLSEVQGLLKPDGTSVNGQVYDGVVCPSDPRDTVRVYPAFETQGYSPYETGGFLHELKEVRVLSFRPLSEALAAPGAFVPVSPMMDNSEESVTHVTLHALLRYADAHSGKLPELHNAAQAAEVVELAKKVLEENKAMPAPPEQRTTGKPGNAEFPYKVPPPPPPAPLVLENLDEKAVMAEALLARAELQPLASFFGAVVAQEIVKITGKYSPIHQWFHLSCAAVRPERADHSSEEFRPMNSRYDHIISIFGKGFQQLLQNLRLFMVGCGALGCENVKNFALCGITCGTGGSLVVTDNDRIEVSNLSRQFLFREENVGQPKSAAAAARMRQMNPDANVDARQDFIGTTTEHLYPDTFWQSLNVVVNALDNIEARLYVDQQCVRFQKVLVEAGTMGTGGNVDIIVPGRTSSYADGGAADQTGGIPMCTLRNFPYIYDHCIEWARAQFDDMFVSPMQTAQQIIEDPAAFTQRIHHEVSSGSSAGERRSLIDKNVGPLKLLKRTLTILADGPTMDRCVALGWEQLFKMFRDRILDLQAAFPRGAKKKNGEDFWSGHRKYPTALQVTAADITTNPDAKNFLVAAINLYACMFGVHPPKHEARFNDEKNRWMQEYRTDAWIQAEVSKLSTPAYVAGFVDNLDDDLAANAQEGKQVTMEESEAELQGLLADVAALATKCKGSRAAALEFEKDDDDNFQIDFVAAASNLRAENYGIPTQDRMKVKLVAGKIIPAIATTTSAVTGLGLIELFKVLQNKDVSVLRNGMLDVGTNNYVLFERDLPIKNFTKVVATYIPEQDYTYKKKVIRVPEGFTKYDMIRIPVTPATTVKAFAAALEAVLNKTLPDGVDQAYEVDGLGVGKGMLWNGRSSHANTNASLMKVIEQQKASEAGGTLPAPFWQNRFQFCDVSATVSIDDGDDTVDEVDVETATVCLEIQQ
As to the kind of experiment: Leishmania donovani Ubiquitin Activating Enzyme (LdE1). The experiment is classed as functional. To be noted: 30 µM.

The target in experiment [3] is Sialic acid-binding Ig-like lectin 9 (Homo sapiens) (UniProt Q9Y336). As to the kind of experiment: Hs-Siglec9 ALPHAscreen SOP 20170721. To be noted: 10 µM.
Sialic acid-binding Ig-like lectin 9 (Homo sapiens), sequence (Q9Y336 whole entry): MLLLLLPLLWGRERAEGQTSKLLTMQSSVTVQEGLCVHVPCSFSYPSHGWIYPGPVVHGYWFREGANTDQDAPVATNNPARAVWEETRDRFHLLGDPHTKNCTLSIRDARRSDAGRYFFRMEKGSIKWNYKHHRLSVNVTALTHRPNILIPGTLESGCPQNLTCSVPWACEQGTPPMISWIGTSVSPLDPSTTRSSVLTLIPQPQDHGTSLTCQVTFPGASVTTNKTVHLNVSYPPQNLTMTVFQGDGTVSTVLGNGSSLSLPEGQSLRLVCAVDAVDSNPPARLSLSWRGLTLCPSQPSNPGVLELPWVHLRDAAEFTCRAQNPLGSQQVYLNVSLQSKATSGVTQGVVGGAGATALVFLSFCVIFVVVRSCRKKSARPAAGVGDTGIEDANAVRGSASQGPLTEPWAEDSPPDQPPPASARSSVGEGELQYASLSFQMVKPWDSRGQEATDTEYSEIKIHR
For the next experiment, the system named is Trypanosoma cruzi. As to the kind of experiment: Trypanosoma cruzi phosphomannomutase and mannose-1-phosphate guanylyltransferase assay. Format: functional. To be noted: 10 µM.
The target of experiment [4] is T2, Arginase-2, mitochondrial (Homo sapiens) (UniProt P78540).
T2 sequence (whole entry): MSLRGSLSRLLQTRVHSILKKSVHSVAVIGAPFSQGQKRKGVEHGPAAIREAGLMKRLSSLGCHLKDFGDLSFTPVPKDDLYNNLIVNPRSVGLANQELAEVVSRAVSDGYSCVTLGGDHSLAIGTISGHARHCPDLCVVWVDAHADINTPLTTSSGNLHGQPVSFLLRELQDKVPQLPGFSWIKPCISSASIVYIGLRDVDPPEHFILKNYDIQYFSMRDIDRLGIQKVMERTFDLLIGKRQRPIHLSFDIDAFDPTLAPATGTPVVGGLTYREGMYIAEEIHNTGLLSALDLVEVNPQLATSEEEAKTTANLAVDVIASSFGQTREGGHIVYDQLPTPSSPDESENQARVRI
As to the kind of experiment: in vitro enzyme assay to detect the production of urea directly proportional to the activity of Arginase II. Note: in the data most compounds retested in dose-response had high values. To be noted: 33.3 µM. The experiment is classed as functional.

Experiment [5] deals with T3, Proteasome subunit beta (Trypanosoma cruzi) (UniProt O96673).
T3 sequence (whole entry): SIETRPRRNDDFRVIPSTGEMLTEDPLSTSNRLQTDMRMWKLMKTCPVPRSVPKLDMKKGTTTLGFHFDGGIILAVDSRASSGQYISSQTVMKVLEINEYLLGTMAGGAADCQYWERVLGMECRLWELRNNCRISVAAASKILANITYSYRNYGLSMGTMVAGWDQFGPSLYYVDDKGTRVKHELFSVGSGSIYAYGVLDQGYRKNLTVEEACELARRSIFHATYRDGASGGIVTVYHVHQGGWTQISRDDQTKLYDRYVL
In words: Trypanosoma cruzi proteasome chymotrypsin-like activity (TcProtChymo) assay. Note: in the data most compounds retested in dose-response had high values. Format: functional. To be noted: 9.37 µM.

The species named for the next experiment is Homo sapiens. In words: To identify inhibition of the IFN signalling (Jak-Stat) pathway via expression of an eGFP reporter gene under the control of an IFN-stimulated response element (ISRE) containing MxA promoter. The experiment is classed as functional. To be noted: 30 µM. (In general: A reporter such as luciferase makes a cellular process visible.)

In experiment [6] the target is T4, Tyrosyl-tRNA synthetase, putative (Trypanosoma cruzi (strain CL Brener)) (UniProt Q4DSP6).
T4 sequence (whole entry): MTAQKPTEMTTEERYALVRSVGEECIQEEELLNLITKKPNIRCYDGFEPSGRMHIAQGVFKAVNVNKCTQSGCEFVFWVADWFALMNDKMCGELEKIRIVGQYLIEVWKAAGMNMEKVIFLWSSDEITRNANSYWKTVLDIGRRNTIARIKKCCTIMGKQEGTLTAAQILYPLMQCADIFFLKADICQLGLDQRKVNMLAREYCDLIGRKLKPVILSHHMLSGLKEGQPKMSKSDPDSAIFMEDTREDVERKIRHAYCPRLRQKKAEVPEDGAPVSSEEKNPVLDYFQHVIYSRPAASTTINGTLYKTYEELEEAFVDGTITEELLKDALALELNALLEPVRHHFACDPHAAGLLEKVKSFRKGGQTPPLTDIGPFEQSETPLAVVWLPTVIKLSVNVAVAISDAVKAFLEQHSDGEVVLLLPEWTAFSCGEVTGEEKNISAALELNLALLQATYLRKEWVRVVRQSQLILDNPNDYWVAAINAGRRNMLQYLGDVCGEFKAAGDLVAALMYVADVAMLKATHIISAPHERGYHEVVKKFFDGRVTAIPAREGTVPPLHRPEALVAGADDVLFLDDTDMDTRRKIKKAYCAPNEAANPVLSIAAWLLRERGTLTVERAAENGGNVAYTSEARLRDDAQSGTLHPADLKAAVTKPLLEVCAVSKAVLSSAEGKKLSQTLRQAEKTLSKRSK
In words: Trypanosoma cruzi tyrosyl tRNA synthetase (TcYRS) _High Tyrosine SOP. Note: in the data most compounds retested in dose-response had high values. Format: functional. To be noted: 30 µM.

Experiment [7] has as its target T4, Tyrosyl-tRNA synthetase, putative (Trypanosoma cruzi (strain CL Brener)). In words: Trypanosoma cruzi tyrosyl tRNA synthetase (TcYRS) SOP. To be noted: 30 µM. Format: functional.
Experiment [8] has as its target Chromo domain-containing protein 1 (Saccharomyces cerevisiae (strain ATCC 204508 / S288c) (Baker's yeast)) (UniProt P32657). As to the kind of experiment: ScCHD-1 Enzyme Inhibition Assay. Note: in the data most compounds retested in dose-response had high values. Format: functional. To be noted: 30 µM.

From ChEMBL document CHEMBL3988442, “University of Dundee, Small-Polar-MMV Screening Library” (2021) come the findings set out here.

For some of these results: Potency and affinity values are given separately.

Protein translocase subunit SecA (Escherichia coli (strain K12)), sequence (P10408 whole entry): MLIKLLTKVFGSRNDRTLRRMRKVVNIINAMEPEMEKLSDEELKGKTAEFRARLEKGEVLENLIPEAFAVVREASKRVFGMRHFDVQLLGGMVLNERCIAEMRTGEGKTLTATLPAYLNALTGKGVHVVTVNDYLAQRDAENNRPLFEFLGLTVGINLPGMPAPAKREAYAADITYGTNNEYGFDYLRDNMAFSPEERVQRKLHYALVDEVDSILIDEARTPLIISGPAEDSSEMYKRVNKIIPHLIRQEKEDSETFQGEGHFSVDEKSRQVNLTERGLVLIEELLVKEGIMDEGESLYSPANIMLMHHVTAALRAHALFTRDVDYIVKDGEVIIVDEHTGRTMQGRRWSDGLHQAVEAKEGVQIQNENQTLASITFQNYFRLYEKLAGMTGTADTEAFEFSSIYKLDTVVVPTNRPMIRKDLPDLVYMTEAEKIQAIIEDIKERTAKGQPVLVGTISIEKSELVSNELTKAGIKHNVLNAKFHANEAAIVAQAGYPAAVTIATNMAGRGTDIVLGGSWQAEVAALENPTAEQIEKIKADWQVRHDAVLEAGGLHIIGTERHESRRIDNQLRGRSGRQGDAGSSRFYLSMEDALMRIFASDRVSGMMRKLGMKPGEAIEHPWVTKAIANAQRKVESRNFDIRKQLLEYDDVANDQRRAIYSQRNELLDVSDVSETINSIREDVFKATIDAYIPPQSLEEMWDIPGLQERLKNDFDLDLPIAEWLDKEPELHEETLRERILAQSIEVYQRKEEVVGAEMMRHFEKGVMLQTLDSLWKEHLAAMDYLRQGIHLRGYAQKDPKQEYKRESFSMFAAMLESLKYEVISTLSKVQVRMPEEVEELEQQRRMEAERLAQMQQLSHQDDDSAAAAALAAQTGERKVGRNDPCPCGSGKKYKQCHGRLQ
Chromo domain-containing protein 1 (Saccharomyces cerevisiae (strain ATCC 204508 / S288c) (Baker's yeast)), sequence (P32657 whole entry, the tested form may be a part): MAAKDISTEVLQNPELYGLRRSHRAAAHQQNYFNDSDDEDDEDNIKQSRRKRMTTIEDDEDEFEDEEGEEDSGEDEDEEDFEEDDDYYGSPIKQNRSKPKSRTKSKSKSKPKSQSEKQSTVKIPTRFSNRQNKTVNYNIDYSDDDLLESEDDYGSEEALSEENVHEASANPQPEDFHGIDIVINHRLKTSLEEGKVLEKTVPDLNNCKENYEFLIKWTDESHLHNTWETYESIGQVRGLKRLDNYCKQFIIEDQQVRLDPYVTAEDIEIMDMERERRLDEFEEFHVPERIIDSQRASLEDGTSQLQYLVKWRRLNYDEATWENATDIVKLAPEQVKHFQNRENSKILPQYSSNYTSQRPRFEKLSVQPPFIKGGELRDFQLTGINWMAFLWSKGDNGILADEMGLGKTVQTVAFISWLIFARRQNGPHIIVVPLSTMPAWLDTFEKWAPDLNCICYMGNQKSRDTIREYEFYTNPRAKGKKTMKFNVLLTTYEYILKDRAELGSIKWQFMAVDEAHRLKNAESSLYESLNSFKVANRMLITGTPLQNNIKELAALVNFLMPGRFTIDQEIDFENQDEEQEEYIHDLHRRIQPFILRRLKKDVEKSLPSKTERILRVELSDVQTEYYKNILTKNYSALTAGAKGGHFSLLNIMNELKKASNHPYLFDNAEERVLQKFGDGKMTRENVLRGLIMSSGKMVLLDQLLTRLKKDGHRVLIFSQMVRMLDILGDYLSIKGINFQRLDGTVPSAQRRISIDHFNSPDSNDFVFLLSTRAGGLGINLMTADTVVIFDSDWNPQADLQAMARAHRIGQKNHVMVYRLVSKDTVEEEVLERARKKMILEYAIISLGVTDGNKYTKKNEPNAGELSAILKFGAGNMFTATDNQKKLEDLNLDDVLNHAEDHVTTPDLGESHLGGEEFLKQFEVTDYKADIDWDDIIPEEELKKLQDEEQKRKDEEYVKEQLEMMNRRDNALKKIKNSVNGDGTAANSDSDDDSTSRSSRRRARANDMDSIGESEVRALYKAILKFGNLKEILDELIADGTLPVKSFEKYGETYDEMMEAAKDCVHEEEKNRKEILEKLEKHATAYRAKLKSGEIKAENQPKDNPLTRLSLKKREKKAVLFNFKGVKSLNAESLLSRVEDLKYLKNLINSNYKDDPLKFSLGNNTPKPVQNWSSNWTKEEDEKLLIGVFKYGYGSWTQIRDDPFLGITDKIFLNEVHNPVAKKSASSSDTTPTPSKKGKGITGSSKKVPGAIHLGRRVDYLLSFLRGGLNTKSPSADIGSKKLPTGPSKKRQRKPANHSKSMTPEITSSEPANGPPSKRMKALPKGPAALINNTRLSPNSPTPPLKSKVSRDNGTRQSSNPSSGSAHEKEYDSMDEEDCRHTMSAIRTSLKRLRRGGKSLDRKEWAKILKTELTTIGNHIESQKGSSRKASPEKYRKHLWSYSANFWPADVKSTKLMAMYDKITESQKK

`CC(C)c1cc(C(F)(F)F)n2nc(CCC(=O)O)nc2n1`: the Percent Effect in experiment [1] is 1.24%; in experiment [2], 14.7%; in experiment [3] it was -8.51%; in the experiment on Trypanosoma cruzi, -3.94%; in experiment [4], 2.65%; in experiment [5], 10.5%. For the same compound, the Percent Effect in the experiment filed under Homo sapiens is 19.8%; in [6] it was 6.35%; in experiment [7] it was 7.5%; in experiment [8], -17.9%.
For `O=C(c1cc(Cl)c2c(c1)OCO2)N1CCCC(n2ccnc2)C1` (stereo not given), the Percent Effect was -2.43% in [1]; 5.33% in experiment [2]; 3.84% in experiment [3]; 2.01% in the experiment with Trypanosoma cruzi; 0% in experiment [4]; 7.72% in experiment [5]. Further, the Percent Effect in the experiment filed under Homo sapiens is 9.8%; in [6] it was -6.84%; in [7], 5.13%; in experiment [8], -5.15%.
Turning to `Cc1nc(C)n(CC2CN(CCOCC(F)(F)F)CCO2)n1` (stereo not given), the Percent Effect is -1.11% in experiment [1]; 0% in experiment [2]; 2.9% in experiment [3]; 0.602% with Trypanosoma cruzi; 2.22% in experiment [4]; 0.594% in experiment [5]. In addition, the Percent Effect in the experiment filed under Homo sapiens is 6.11%; in [6], -1.58%; in experiment [7], 2.56%; in experiment [8], -2.07%.
Take `Cc1[nH]c2ccccc2c1-c1ccnc(NCCN2CCOCC2)n1`: the Percent Effect in experiment [1] is -1.25%; in experiment [2], 5.33%; in [3], -2.88%; in the experiment on Trypanosoma cruzi, -7.83%; in [4] it was -7.54%; in experiment [5], 14.8%. Further, the Percent Effect in the experiment filed under Homo sapiens was 21.5%; in [6], -1.58%; in [7] it was -2.56%; in experiment [8], -15.1%.
As to `Cc1ccc(CCN2CCC(N(C)Cc3noc(C4CC4)n3)C2)cc1` (stereo not given), the Percent Effect was -0.729% in [1]; 10.3% in [2]; -7.58% in [3]; 0.0939% in the experiment with Trypanosoma cruzi; 3.69% in experiment [4]; 11.7% in experiment [5]. For the same compound, the Percent Effect in the experiment listed under Homo sapiens is -3.17%; in [6], 5.26%; in experiment [7], 8.43%; in [8], -4.27%.
On to `Cc1ncc2c(n1)CN(Cc1nc3ccccc3o1)CC2`, for which the Percent Effect in experiment [1] was -2.9%; in experiment [2], 8%; in experiment [3], 3.11%; in the experiment with Trypanosoma cruzi it was 4.02%; in experiment [4], -2.22%; in experiment [5] it was 3.31%. The Percent Effect is -20.5% in the experiment filed under Homo sapiens, 25.8% in experiment [6], 28.2% in experiment [7] and -12.9% in [8].
`Cn1cc(CN2CCOCC3(C2)CN(c2ccccc2)C(=O)CO3)cn1` (stereo not given): the Percent Effect in experiment [1] is -5.71%; in [2] it was 9.09%; in experiment [3] it was -4.81%; in the experiment on Trypanosoma cruzi it was -1.85%; in [4], 0%; in [5] it was 5.03%. For the same compound, the Percent Effect in the experiment filed under Homo sapiens is -7.25%; in experiment [6] it was 6.84%; in experiment [7] it was 10.3%; in [8] it was -1.15%.
`c1ncn(CC2CCCN2Cc2cn3ccsc3n2)n1` (stereo not given): the Percent Effect is -3.52% in [1]; 5.13% in [2]; -17.1% in experiment [3]; 7.61% with Trypanosoma cruzi; -1.23% in experiment [4]; -4.86% in experiment [5]. In addition, the Percent Effect was -3.77% in the experiment filed under Homo sapiens, 2.39% in experiment [6], 6.02% in experiment [7] and 1.9% in experiment [8].
Turning to `c1cnn(CC2CN(Cc3noc(C4CC4)n3)CCO2)c1` (stereo not given), the Percent Effect in experiment [1] was -9.46%; in [2], 16%; in experiment [3], 4.59%; with Trypanosoma cruzi, 1.81%; in [4] it was -3.1%; in experiment [5], 10.8%. Moreover, the Percent Effect is 7.98% in the experiment listed under Homo sapiens, 3.68% in experiment [6], 7.69% in experiment [7] and -6.72% in experiment [8].
With `CC(C)n1[nH]c(=O)c2c1NC(=O)CC2c1ccc2ncccc2c1` (stereo not given), the Percent Effect in experiment [1] was -1.16%; in [2], 5.41%; in experiment [3], 0.703%; in the experiment on Trypanosoma cruzi it was -2.62%; in [4] it was -5.94%; in experiment [5] it was 10.6%. Besides, the Percent Effect in the experiment filed under Homo sapiens is 17.7%; in [6] it was 4.79%; in experiment [7], 9.76%; in experiment [8], 2.28%.
